Reference: PubChem BioAssay (NCI)
About 83,000 compounds went through this panel and 20% of them were active in at least one assay; those are over-represented in the sample as a whole.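 Step 1: grow cells in 96-well plates. Step 2: add test compound at a single concentration. Step 3: incubate 48 h. Step 4: record percent growth.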 Values without a mark were called inactive. Active and inactive are the calls of the source. How the source made its calls: active means growth percent below 10; inactive means the rest.

Tested on: HL-60(TB) leukemia
Assay: NCI-60 one-dose screen, 48 h (100 = growth as untreated, 0 = no growth, -100 = all killed)
Conditions: 10 µM unless noted

Structure (SMILES) | growth
NC(=O)NC(=O)/C=C/C(=O)OCCCl | 91.6%
O=S(=O)(O)c1ccc(N/N=C/c2ccccc2Cl)cc1 | 101%
O=C([C@@H](COCc1ccccc1)N1C(=O)[C@@H](N2C(=O)OC[C@@H]2c2ccccc2)[C@H]1/C=C/c1ccccc1)N1CCC(CCN2CCCCC2)CC1 | 64.5%
CSc1nnc(C2=CC(=O)c3ccccc3C2=O)n1-c1ccccc1 | 4.64% (active)
CCOC(=O)c1ccc2c(c1)[n+](=O)c(C(=O)C1CCCS1)c(C(F)(F)F)n2[O-] (stereo not given) | -69% (active)
CCCCCCCC/C=C\CCCCCCCCOc1ccc(CC(=O)NCC[N+]2(C)CCCC2)cc1 | -31.6% (active)
O=C(CCc1nnc(SCc2ccccc2)s1)c1nc2ccccc2[nH]1 | 92.3%
O=C(CCCSc1nc(-c2ccccc2)cc(-c2ccccc2)n1)NO | -26.2% (active)
COc1cc2c(c(OC)c1OC)C(=O)N[C@@H]1[C@@H](O)[C@@H](O)[C@H](O)C[C@@H]21 | 99.3%
CCn1c(C)nc2cc(C(N)=O)ccc21 | 79.7%
Cc1ccc(C2=Nc3c(N)nc(N)nc3NC(c3cccc(Nc4ccnc5cc(C(F)(F)F)ccc45)c3)C2)cc1 (stereo not given) | -11.3% (active)
O/N=C1\c2ccccc2-c2ccc(F)cc21 | 92.3%
CCN(CC)CC(=O)Nc1cccc(C(=O)OC(C)C)c1 | 93%
CCCCCc1cc[n+](CC(=O)c2ccc(Cl)cc2)cc1 | 94%
Cc1cc2c(cc1[N+](=O)[O-])NC(CNC(C)C)CC2 (stereo not given) | 90.9%
O=[N+]([O-])c1cccc(-c2nc3sccn3c2-c2ccnc(NCCCNS(=O)(=O)c3ccc(Br)cc3)n2)c1 | 19.2%
COc1ccc(C(=O)C(Br)C(Br)C(=O)O)cc1 (stereo not given) | 103%
O=C(CCN1CCCC1)Nc1ccc2c(NCCc3ccccc3)c3ccccc3nc2c1 | -58% (active)
Clc1ccc2c(NCCCNC3CCCCC3)ccnc2c1 | 96.1%
CC/C(=C(/c1ccc(Cl)cc1)c1ccc(OCCN2CCCCCC2)cc1)c1ccccc1 | 49.9%

Structure (SMILES) | growth
CC(=O)Nc1ccc(-n2cnc3cc(-c4ccc(OCCN5CCCCC5)cc4)ccc32)cc1 | 98.3%
CC[C@@H](C)/C=C(C)/C=C/C(=O)c1c(O)c(-c2ccc(O)cc2)cn(OC2CC(=O)CCC(C)OC(=O)CC2O)c1=O (stereo not given in full) | -10.1% (active)
CN1CCN(Cc2ccc(NC(=O)c3cccc(C#Cc4cnc(N)c5ncccc45)c3F)cc2C(F)(F)F)CC1 | 12%
COc1ccc(-c2ccc(O)c(C(=O)/C=C/c3cc(OC)c(OC)c(OC)c3)c2)cc1 | 54.5%
C=CC(=O)Nc1cccc(Oc2nccc(Nc3nnc(C4CC4)s3)n2)c1 | 78%
NC(=S)N/N=C/c1ccc(OC(=O)COc2ccccc2)cn1 | 35.3%
O=C(/C=C/c1ccccc1)c1ccc(O)c(CN2CCN(c3cc4c(cc3F)c(=O)c(C(=O)O)cn4C3CC3)CC2)c1 | -6% (active)
N=C(N)c1ccc(-c2ccc(-c3ccccc3)s2)nc1 | 16.6%
C#Cc1ccc(-n2c(/C=C/c3ccc4ccccc4c3)nc3ncccc3c2=O)cc1 | -2.99% (active)
Cc1sc2nc(CSc3nnc(-c4ccco4)o3)[nH]c(=O)c2c1C | 68.6%
NS(=O)(=O)Oc1ccc(NC(=O)C2CCCCCC2)cc1 | 99.2%
CC(C)(C)[Si](C)(C)OC1[C@@H](CNC(=O)NC(=O)NC(N)=O)O[C@@H](n2cnc3c(NC(=O)Nc4ccccc4)ncnc32)[C@H]1O[Si](C)(C)C(C)(C)C (stereo not given in full) | 86.3%
Cc1c(Cl)cccc1NC(=O)CCCl | 73.6%
CCCCCCCCCCCCCCCCCCNC(=O)[C@H]1CSC(c2ccc(F)c(OC)c2)N1 (stereo not given in full) | -68% (active)
COc1ccc(/C(=N\O)c2cc(OC)c(OC)c(OC)c2)c(OC)c1N | -23.8% (active)
Cc1ccc(Cn2c(-c3nonc3N)nc3ccccc32)cc1 | 71.8%
C=C1C(=O)OC2CC1C(OC(C)=O)C/C(C)=C/CC/C(C)=C\CCC2(C)O (stereo not given) | -51.9% (active)
CCCCn1c(=O)c(-c2cc(-c3ccc(Cl)cc3)nc(-c3ccc(Cl)cc3)c2)cc2cc(Cl)ccc21 | 100%
COc1cc(C2=NN(c3ccc(S(N)(=O)=O)cc3)C(c3ccc(Cl)cc3)C2)cc(OC)c1OC (stereo not given) | -25.8% (active)
CCN(CC)c1ccc(/C=N/NC(=O)c2ccc(S(C)(=O)=O)cc2)c(O)c1 | -18.5% (active)
